Data on 38 targets can be found in the supplement of paper PMC12819154, “High-throughput peptide-centric local stability assay extends protein–ligand identification to membrane proteins, tissues and bacteria” (Nature Structural & Molecular Biology, 2025).

Chain of UniProt Q2VIR3 (Q2VIR3 whole entry): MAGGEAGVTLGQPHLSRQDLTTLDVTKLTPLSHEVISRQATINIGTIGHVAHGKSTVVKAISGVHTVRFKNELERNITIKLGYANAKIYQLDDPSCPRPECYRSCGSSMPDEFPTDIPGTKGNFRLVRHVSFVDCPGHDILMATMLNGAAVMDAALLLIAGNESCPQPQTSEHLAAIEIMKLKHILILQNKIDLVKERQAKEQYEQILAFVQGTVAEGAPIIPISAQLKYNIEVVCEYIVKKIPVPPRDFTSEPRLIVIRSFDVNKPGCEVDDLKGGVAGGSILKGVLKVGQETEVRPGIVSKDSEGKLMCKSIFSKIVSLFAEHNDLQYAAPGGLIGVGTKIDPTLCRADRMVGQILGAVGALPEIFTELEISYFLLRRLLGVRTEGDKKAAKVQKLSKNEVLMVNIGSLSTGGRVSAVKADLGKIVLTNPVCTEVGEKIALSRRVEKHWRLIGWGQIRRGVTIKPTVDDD
Chain of UniProt O60231 (O60231 whole entry): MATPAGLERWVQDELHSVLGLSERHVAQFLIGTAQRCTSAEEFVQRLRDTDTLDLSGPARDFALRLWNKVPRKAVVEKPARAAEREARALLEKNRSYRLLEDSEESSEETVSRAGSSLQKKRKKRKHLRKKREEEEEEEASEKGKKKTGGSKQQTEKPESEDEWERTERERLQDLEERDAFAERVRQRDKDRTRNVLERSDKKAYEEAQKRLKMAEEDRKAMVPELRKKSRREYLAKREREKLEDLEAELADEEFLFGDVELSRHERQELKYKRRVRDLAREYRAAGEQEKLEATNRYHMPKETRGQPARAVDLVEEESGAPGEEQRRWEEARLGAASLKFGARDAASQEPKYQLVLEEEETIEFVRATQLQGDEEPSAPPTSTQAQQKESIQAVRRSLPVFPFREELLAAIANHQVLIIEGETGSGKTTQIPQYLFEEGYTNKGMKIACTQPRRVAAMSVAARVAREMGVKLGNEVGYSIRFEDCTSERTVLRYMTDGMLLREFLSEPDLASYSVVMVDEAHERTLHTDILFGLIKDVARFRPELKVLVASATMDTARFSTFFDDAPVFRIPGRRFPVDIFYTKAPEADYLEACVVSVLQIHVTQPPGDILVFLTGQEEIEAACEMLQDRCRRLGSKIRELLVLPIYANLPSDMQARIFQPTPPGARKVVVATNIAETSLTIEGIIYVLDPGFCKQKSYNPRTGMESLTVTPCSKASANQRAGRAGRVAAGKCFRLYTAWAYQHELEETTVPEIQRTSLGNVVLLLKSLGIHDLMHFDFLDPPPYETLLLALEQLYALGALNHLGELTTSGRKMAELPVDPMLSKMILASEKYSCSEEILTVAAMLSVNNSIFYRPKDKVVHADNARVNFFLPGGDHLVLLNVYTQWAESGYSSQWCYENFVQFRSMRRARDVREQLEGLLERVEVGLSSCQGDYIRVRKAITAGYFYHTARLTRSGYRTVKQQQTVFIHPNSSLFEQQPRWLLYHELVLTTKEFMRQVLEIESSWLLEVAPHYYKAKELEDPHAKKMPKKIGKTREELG
Chain of UniProt Q96S94 (Q96S94 whole entry): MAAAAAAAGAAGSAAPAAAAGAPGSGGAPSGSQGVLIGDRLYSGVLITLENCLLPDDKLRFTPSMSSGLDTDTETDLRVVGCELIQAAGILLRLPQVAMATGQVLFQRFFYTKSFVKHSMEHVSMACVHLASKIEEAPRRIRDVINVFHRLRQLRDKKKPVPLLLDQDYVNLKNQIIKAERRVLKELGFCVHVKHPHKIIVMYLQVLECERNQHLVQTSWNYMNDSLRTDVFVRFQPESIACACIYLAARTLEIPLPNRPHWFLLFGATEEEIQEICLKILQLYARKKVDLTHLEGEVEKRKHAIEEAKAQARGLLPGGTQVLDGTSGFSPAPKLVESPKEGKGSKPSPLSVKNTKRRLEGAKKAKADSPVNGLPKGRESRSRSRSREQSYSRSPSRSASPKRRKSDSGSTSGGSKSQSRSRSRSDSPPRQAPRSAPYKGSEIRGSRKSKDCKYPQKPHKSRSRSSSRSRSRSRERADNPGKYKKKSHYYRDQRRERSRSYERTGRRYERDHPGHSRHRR
Chain of UniProt Q96BR1 (Q96BR1 whole entry): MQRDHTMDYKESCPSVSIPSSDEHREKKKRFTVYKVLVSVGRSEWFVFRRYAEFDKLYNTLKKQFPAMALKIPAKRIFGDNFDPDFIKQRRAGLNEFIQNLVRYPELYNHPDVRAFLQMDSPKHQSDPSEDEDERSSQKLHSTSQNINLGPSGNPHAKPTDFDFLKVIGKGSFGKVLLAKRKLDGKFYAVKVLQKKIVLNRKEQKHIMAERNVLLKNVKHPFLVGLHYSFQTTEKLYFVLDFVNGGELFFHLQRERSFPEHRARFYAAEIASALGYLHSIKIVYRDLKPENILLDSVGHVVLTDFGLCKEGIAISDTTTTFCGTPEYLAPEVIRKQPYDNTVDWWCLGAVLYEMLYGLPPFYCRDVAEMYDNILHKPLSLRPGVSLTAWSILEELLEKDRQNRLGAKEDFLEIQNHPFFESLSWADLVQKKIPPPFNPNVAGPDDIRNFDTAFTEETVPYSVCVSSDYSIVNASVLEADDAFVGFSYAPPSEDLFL
Chain of UniProt Q15759 (Q15759 whole entry): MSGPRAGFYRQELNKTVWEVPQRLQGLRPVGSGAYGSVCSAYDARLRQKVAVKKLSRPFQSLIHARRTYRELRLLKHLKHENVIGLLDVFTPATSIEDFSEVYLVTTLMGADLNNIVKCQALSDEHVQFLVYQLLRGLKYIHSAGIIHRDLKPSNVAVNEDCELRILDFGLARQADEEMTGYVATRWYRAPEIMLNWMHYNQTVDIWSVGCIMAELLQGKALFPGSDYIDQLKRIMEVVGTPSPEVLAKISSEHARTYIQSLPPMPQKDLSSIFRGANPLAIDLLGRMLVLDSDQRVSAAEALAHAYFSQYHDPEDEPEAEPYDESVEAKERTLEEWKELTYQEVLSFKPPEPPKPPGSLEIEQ
Chain of UniProt P57071 (P57071 whole entry): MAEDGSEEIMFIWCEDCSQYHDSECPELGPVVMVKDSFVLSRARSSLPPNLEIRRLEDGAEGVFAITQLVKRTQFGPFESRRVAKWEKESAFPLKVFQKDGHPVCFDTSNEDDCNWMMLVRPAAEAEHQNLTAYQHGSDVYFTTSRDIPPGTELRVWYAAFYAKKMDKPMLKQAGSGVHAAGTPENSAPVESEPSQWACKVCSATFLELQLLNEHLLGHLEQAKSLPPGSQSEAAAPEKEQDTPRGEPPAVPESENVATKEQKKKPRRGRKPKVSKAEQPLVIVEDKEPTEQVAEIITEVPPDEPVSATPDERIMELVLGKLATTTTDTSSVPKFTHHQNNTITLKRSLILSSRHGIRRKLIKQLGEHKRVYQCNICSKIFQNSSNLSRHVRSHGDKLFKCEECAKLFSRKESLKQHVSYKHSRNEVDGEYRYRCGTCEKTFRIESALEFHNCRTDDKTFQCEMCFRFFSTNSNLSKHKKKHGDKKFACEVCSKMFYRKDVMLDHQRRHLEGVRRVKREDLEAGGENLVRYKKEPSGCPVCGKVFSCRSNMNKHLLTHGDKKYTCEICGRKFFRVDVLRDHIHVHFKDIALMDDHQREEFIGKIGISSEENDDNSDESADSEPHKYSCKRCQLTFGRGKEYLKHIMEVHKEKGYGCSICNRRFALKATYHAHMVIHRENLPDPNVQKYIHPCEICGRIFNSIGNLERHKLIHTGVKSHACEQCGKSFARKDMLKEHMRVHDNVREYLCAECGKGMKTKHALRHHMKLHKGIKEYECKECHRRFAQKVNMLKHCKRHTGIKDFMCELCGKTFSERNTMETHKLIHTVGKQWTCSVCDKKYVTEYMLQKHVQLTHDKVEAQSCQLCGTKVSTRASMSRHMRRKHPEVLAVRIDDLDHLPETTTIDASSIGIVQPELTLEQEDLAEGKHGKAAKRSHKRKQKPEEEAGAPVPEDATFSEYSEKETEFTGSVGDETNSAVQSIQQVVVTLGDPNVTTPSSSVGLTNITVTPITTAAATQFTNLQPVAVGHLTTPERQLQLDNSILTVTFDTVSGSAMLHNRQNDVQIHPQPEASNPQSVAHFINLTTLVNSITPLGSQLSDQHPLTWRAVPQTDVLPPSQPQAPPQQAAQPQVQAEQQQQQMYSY
Chain of UniProt Q9NRH2 (Q9NRH2 whole entry): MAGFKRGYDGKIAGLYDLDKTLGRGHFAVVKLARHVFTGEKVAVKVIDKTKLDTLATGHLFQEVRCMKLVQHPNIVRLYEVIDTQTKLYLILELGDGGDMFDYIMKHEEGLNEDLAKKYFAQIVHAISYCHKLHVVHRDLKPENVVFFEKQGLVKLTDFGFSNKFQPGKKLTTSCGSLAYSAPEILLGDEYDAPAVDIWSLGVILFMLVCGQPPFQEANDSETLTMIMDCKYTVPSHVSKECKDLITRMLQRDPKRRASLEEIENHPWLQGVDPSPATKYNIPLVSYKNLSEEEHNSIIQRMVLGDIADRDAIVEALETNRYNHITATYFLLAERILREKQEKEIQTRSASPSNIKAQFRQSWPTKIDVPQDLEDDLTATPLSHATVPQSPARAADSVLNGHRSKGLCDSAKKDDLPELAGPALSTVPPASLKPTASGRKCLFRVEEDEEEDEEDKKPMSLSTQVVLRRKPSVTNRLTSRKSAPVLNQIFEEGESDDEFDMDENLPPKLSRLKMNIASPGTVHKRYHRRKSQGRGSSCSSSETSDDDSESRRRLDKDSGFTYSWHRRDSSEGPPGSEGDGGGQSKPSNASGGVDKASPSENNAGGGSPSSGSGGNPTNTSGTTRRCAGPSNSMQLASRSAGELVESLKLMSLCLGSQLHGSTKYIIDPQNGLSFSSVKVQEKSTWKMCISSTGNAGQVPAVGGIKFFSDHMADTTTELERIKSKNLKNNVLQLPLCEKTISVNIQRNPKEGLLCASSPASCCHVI
Chain of UniProt Q70IA6 (Q70IA6 whole entry): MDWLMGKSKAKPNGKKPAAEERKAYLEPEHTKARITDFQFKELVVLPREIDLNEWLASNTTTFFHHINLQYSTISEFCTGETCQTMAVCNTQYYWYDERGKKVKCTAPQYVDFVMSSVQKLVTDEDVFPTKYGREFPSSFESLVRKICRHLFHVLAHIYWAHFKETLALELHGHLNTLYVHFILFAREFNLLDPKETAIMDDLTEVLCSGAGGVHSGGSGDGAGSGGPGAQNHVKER

Compound in this assay: CN[C@@H]1C[C@H]2O[C@@](C)([C@@H]1OC)n1c3ccccc3c3c4c(c5c6ccccc6n2c5c31)C(=O)NC4 [staurosporine]
The experiment in a line: log2 fold change of tryptic peptide abundance, ligand vs vehicle (limited proteolysis) (log2 ratio); higher = more trypsin-susceptible (destabilized). The settings on record: ligand concentration: 20 uM; sample: K562 cleared lysate; digestion: 4 min, 22 C (HT-PELSA RT4min, Orbitrap Astral).
As for “PRKAR2A (peptide sequence: GQYFGELALVTNKPR, peptide start residue: 333) (UniProt P13861)”, the log2 fold change was found to be 0.659. The result for “EPHB3 (peptide sequence: VSDFGLSR, peptide start residue: 537) (UniProt P54753)” reads 0.918; that for “SNRK (peptide sequence: IAGLYDLDKTLGR, peptide start residue: 12) (UniProt Q9NRH2)”, -2.34; that for “SGK3 (peptide sequence: FYAAEIASALGYLHSIK, peptide start residue: 265) (UniProt Q96BR1)”, -1.54. “UniProt P62995 (peptide sequence: SPSPYYSR, peptide start residue: 264)”: the log2 fold change was found to be 1.31. With “TAOK2 (peptide sequence: ERPPTVIMDLIQR, peptide start residue: 284) (UniProt Q9UL54)”, the log2 fold change was -2.3.

As to “PRKAR1A (peptide sequence: ILMGSTLR, peptide start residue: 234) (UniProt P10644)”, the log2 fold change came out at 0.333. With “MAPK11 (peptide sequence: ILDFGLAR, peptide start residue: 166) (UniProt Q15759)”, the log2 fold change is -1.18.

As to “NEK9 (peptide sequence: TLNIFLTK, peptide start residue: 179) (UniProt Q8TD19)”, the log2 fold change was -0.436. The result for “RIPK1 (peptide sequence: IADLGLASFK, peptide start residue: 154) (UniProt Q13546)” reads -0.814; that for “UTP11 (peptide sequence: SELHLLDFQGK, peptide start residue: 121) (UniProt Q9Y3A2)”, -1.12. The result for “MARS (peptide sequence: SCPVVQSSQHLFLDLPK, peptide start residue: 440) (UniProt P56192)” reads 0.233; that for “BRAF (peptide sequence: GYLSPDLSK, peptide start residue: 525) (UniProt P15056)”, 0.499. The result for “GALE (peptide sequence: MCEDLWR, peptide start residue: 329) (UniProt Q14376)” reads 0.379; that for “UniProt P27448 (peptide sequence: NSIASCADEQPHIGNYR, peptide start residue: 41)”, -2.82; that for “CCNB2 (peptide sequence: VAAAASCLSQK, peptide start residue: 308) (UniProt O95067)”, -1.57. As for “DHX16 (peptide sequence: QQTEKPESEDEWER, peptide start residue: 153) (UniProt O60231)”, the log2 fold change came out at 2.31.

Regarding “POLR3A (peptide sequence: ISHICFGMK, peptide start residue: 15) (UniProt O14802)”, the log2 fold change amounted to 0.539. Turning to “UniProt P25098 (peptide sequence: DLKPANILLDEHGHVR, peptide start residue: 317)”, the log2 fold change is -0.579. For “UniProt O75170 (peptide sequence: ILEAWEANDHTQAAGGMR, peptide start residue: 456)”, the log2 fold change is -0.977. The result for “CAD (peptide sequence: FLSSAAAVSKEHPVVISK, peptide start residue: 1110) (UniProt P27708)” reads -0.418. With “INTS12 (peptide sequence: SVSCDNVSK, peptide start residue: 376) (UniProt Q96CB8)”, the log2 fold change was determined as 1.68. The result for “NSUN2 (peptide sequence: LAQEGIYTLYPFINSR, peptide start residue: 603) (UniProt Q08J23)” reads -0.339; that for “TAGLN2 (peptide sequence: TLMNLGGLAVAR, peptide start residue: 128) (UniProt P37802)”, 0.271; that for “HBG1 (peptide sequence: VLTSLGDAIK, peptide start residue: 68) (UniProt P69891)”, 0.204. As to “TNK1 (peptide sequence: VADFGLVRPLGGAR, peptide start residue: 261) (UniProt Q13470)”, the log2 fold change was -3.64. Then “UniProt Q2VIR3 (peptide sequence: FKNELER, peptide start residue: 69)”, with 0.555; and “PRDM15 (peptide sequence: VKREDLEAGGENLVR, peptide start residue: 882) (UniProt P57071)”, with -1.86. As to “UniProt P78527 (peptide sequence: GYGLFAGPCK, peptide start residue: 365)”, the log2 fold change was found to be 0.189. The result for “MOB2 (peptide sequence: ITDFQFK, peptide start residue: 35) (UniProt Q70IA6)” reads 0.834; that for “CCNB1 (peptide sequence: NVVMVNQGLTK, peptide start residue: 386) (UniProt P14635)”, -1.47; that for “UniProt Q00537 (peptide sequence: LGEGTYATVYK, peptide start residue: 171)”, -2.88.

Regarding “EIF4A3 (peptide sequence: ETQALILAPTR, peptide start residue: 106) (UniProt P38919)”, the log2 fold change stood at 0.375.

As to “UniProt P06493 (peptide sequence: HPNIVSLQDVLMQDSR, peptide start residue: 60)”, the log2 fold change is -1.19.

For the target “NUP188 (peptide sequence: HTLNPEETSSVVR, peptide start residue: 331) (UniProt Q5SRE5)”, the log2 fold change came out at 1.1. Then “CCNL2 (peptide sequence: HSMEHVSMACVHLASK, peptide start residue: 118) (UniProt Q96S94)”, with -1.06; and “UniProt P62913 (peptide sequence: KLCLNICVGESGDR, peptide start residue: 19)”, with -0.237. The result for “WEE1 (peptide sequence: FLANEVLQENYTHLPK, peptide start residue: 482) (UniProt P30291)” reads -1.01.
